PubChem BioAssay (NCI)
About 83,000 compounds went through this panel and 20% of them were active in at least one assay; those are over-represented in the sample as a whole.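 Activity criterion: percent growth below 10, measured after cells in 96-well plates were exposed to a single compound concentration for 48 hours.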 Values without a mark were called inactive. Activity calls are given as the source filed them.

Legend:
Experiment in all cases: NCI-60 one-dose screen, 48 h (100 = growth as untreated, 0 = no growth, -100 = all killed)
NCI-H23 lung = conditions: 10 µM unless noted
NCI-H226 lung = conditions: 10 µM unless noted
NCI-H322M lung = conditions: 10 µM unless noted
HOP-62 NSCLC = conditions: 10 µM unless noted
NCI-H460 lung = conditions: 10 µM unless noted
NCI-H522 lung = conditions: 10 µM unless noted
A549/ATCC NSCLC = conditions: 10 µM unless noted
786-0 renal = conditions: 10 µM unless noted
COLO 205 colon = conditions: 10 µM unless noted
DU-145 prostate = conditions: 10 µM unless noted
K-562 leukemia = conditions: 10 µM unless noted
MALME-3M melanoma = conditions: 10 µM unless noted
MDA-MB-231 breast = conditions: 10 µM unless noted
RXF 393 renal = conditions: 10 µM unless noted
SF-268 CNS = conditions: 10 µM unless noted
SF-295 CNS = conditions: 10 µM unless noted
SF-539 CNS = conditions: 10 µM unless noted
UACC-257 melanoma = conditions: 10 µM unless noted
M14 melanoma = conditions: 10 µM unless noted
HOP-92 NSCLC = conditions: 10 µM

Row | Structure (SMILES) | growth (NCI-H23 lung) | growth (NCI-H226 lung) | growth (NCI-H322M lung) | growth (HOP-62 NSCLC) | growth (NCI-H460 lung) | growth (NCI-H522 lung) | growth (A549/ATCC NSCLC) | growth (786-0 renal) | growth (COLO 205 colon) | growth (DU-145 prostate) | growth (K-562 leukemia) | growth (MALME-3M melanoma) | growth (MDA-MB-231 breast) | growth (RXF 393 renal) | growth (SF-268 CNS) | growth (SF-295 CNS) | growth (SF-539 CNS) | growth (UACC-257 melanoma) | growth (M14 melanoma) | growth (HOP-92 NSCLC)
1 | C#CC(=O)N(c1ccc(OC)cc1OC)C(C(=O)NCC(=O)OCC)c1cccs1 (configuration not stated) | -54.7% (active) | 93.3% | 94.4% | 102% | 82.2% | -72.2% (active) | 94.4% | -75.2% (active) | 35% | 33.2% | 3.23% (active) | -61.8% (active) | 22.4% | 56.5% | -23.1% (active) | -67.9% (active) | -86% (active) | 86.6% | 80.9% | 
2 | Cn1cc(-c2nc(N)nnc2-c2c[nH]c3ccc(Br)cc23)c2cc(Br)ccc21 | 48.7% | 79.9% | 68.4% | 59.6% | 17.3% | 11.6% | 49.7% | 51.1% | 36.3% | 64.8% | 12.2% | 43% | 62.5% | 39.8% | 61.3% | 11.7% | 43.8% | 82.9% | 20.7% | 
3 | CC1=N[C@@H]2CN(C(=O)OC(C)(C)C)C[C@@H]2n2c1cc1ccccc1c2=O | 93.7% | 99.5% | 98.6% | 97.9% | 109% | 98.6% | 103% | 102% | 107% | 111% | 97.8% | 107% | 96.1% | 110% | 99.5% | 108% | 99.3% | 108% |  | 
4 | O=c1c2ccccc2nc(COc2ccccc2)n1NS(=O)(=O)c1ccc(Cl)cc1 | 82.8% | 83% | 82.9% | 75% | 96.1% | 69.4% | 86% | 107% | 95% | 100% | 47.3% | 82.1% | 67.4% | 97% | 88.6% | 97.2% | 86.9% | 91.2% | 74.2% | 
5 | COc1ccc(Oc2ccc(/C=N/NC(=O)CSc3nc4ccccc4c(=O)n3-c3ccc(Cl)cc3)cc2)cc1 | 41.6% | 79.7% | 84.7% | 73.3% | 11.2% |  | 47% | 25.2% | 72.8% | 49.2% | 58.4% | 63.9% | 46.7% |  | 57.9% | 67.7% | 32.2% | 94.7% |  | 77.3%
6 | NS(=O)(=O)c1ccc(Nc2nc(N/N=C/c3ccccn3)nc(Nc3ccccc3)n2)cc1 | -7.29% (active) | -49.1% (active) | -9.94% (active) | -28.6% (active) | 3.8% (active) |  |  | 8.47% (active) | -42.1% (active) | 4.85% (active) | 12.3% | -68.2% (active) | -29.9% (active) | -74% (active) | -22% (active) | 0.752% (active) | -42.1% (active) | -18.1% (active) |  | -46.6% (active)
7 | COc1ccc(-n2c(SCc3nnc(NC(=O)c4ccc(Br)cc4)s3)nc3cc(OC)c(OC)cc3c2=O)cc1 | 92.5% | 74% | 85.5% | 92.3% | 93.5% | 89.2% | 102% | 105% | 104% | 89.4% | 100% | 92.2% | 87.9% | 104% | 86.4% | 93.2% | 92.9% | 101% |  | 
8 | O=C(NNc1nc2cc(F)ccc2n2cccc12)c1ccncn1 | 30% | 13.2% | 31.7% | 20.5% | 9.08% (active) | -6.6% (active) | 14.7% | 11% | 10.3% | 18.6% | 14.6% | 27.6% | 41.1% | 30.3% | 19.6% | 12.1% | 4.41% (active) | 5.01% (active) |  | 
9 | N/C(=N\C(N)=N\c1nc2ccccc2s1)c1ccncc1Cl | 33.9% | 67.8% | 80.6% | 51.6% | 23.4% | 18.4% | 71% | 42.7% | 50.4% | 45.7% | 17.1% | 45.7% | 45% | 8.87% (active) | 52.6% | -22.2% (active) | 7.8% (active) | 79.7% |  | 
10 | Cc1ccc(N2C(=O)/C(=C/C=C/c3ccco3)SC2=S)cc1 | 98.9% | 102% | 96.4% | 95.9% | 88.9% | 81.8% | 86.3% | 104% | 94.3% | 100% | 61.2% | 91.4% | 94.9% | 74.6% | 105% | 99.1% | 101% | 88.3% |  | 
11 | Cc1cccc2c3c(sc12)C(c1ccc(Cl)cc1)c1c(nc(CC(=O)Nc2ccccc2)[nH]c1=O)O3 (configuration not stated) | 55.1% | 65.4% | 76.5% | 59.8% | 42.1% | 26.9% | 62.6% | 75.9% | 101% | 93% | 20.9% | 51.3% | 77% | 39.9% | 66.7% | 29.1% | 40% | 79.8% | 61.7% | 
12 | Nc1nc(-c2cccc([N+](=O)[O-])c2)c(N=Nc2ccc(Br)cc2)s1 | -65% (active) | -39.2% (active) | -25.4% (active) | -68.1% (active) | -61% (active) | -48.6% (active) | -20.3% (active) | -96.4% (active) | -2.36% (active) | -41.2% (active) | 16.6% | -62% (active) | -46.6% (active) | -92.3% (active) | 26.2% | -65.4% (active) | -98% (active) | 0.3% (active) |  | 
13 | Cc1cc(C)c2sc(=O)n(Cc3nnc(SCCC(=O)O)o3)c2n1 | 101% | 94.5% | 98% | 98.2% | 105% | 100% | 104% | 104% | 124% | 108% | 94.2% | 99.2% | 97.5% | 89.2% | 99.2% | 101% | 98.8% | 101% |  | 
14 | O=C(Nc1ccc(Br)cc1)Nc1nc2ccc([N+](=O)[O-])cc2s1 | -21.9% (active) | -3.17% (active) | 8.37% (active) | 0.86% (active) | -3.34% (active) | 3.86% (active) | 5.83% (active) | 11.2% | -37% (active) | 18.8% | 2.8% (active) | -14.1% (active) | -5.42% (active) | -27.8% (active) | 12.2% | -40.1% (active) | 0.554% (active) | -16.8% (active) | 2.06% (active) | 
15 | COc1ccc(/C=C/C(=O)c2cccc(NC(=O)CSc3nc4ccccc4c(=O)n3-c3ccccc3)c2)cc1OC | 106% | 93.2% | 105% | 111% | 100% | 96.9% | 91.5% | 103% | 123% | 105% | 89.9% | 107% | 97.3% | 97.7% | 94.6% | 103% | 101% | 110% | 102% | 
16 | Clc1nc2ccccc2nc1-c1nnc(C2CCCCC2)o1 | 86.3% | 84.7% | 97.8% | 106% | 97.5% | 99% | 98.4% | 106% | 110% | 91.3% | 80.9% | 95.2% | 105% | 87.6% | 101% | 106% | 97.7% | 96.7% |  | 
